We go through 8 compounds from PubChem BioAssay (NCI).

Some test systems named below: HCT-15 colon; HT29 colon; SNB-75 CNS; SNB-19 CNS; U251 CNS; PC-3 prostate; SK-MEL-5 melanoma; UACC-62 melanoma; LOX IMVI melanoma; SK-MEL-28 melanoma; SK-MEL-2 melanoma; EKVX NSCLC; SN12C renal; UO-31 renal; ACHN renal; CAKI-1 renal; A498 renal; CCRF-CEM leukemia; MOLT-4 leukemia.
Test in all cases: NCI-60 one-dose screen, 48 h (100 = growth as untreated, 0 = no growth, -100 = all killed)
Common to all, as to settings: 10 µM unless noted

Each structure is given as a SMILES string. The panel holds about 83,000 compounds, 20% with a hit somewhere; the sample as a whole holds those more often.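 How to read the values: 0–100, growth inhibition (40 = 60% inhibited); 0, no net growth; -100 to 0, cell death (-40 = 40% of starting cells died; -100 = all dead).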 Unmarked numbers belong to inactive results. The source made the active and inactive calls. Rule for the calls: active = growth percent below 10; inactive = the rest.

For `COc1cc(/C=C2\CN(C)CC3=C2Nc2nc(SC)[nH]c(=O)c2C3c2cc(OC)c(OC)c(OC)c2)cc(OC)c1OC` (stereo unspecified), the growth was 36.6% in the experiment with HCT-15 colon; 15% in the experiment with HT29 colon; 27.8% in the experiment with SNB-75 CNS; 66.8% with SNB-19 CNS; 20.6% in the experiment on U251 CNS; 68% with PC-3 prostate. In addition, the growth in the experiment with SK-MEL-5 melanoma was 58.2%; in the experiment with UACC-62 melanoma it was 30%; with LOX IMVI melanoma, 3.87% (active); in the experiment on SK-MEL-28 melanoma, 44.9%; with SK-MEL-2 melanoma, 71.8%; in the experiment on EKVX NSCLC it was 83.7%. Besides, the growth in the experiment with SN12C renal was 24.2%; in the experiment on UO-31 renal, 52.4%; in the experiment with ACHN renal, 39.2%; in the experiment with CAKI-1 renal, 14.5%; in the experiment on A498 renal it was 95.9%; with CCRF-CEM leukemia it was -0.341% (active). The growth in the experiment with MOLT-4 leukemia is 0.96% (active).
As for `CCOc1nc(-c2ccco2)n2nc(-c3ccco3)cc2n1`, the growth is 99.4% in the experiment on HCT-15 colon; 100% with HT29 colon; 82.9% in the experiment with SNB-75 CNS; 97.3% with SNB-19 CNS; 98.3% in the experiment with U251 CNS; 105% with PC-3 prostate. Besides, the growth with SK-MEL-5 melanoma was 81.4%; in the experiment on UACC-62 melanoma it was 86.4%; with LOX IMVI melanoma, 98.4%; with SK-MEL-28 melanoma it was 110%; in the experiment with SK-MEL-2 melanoma, 117%; with EKVX NSCLC, 95%. Moreover, the growth in the experiment on SN12C renal is 104%; with UO-31 renal, 91.1%; in the experiment on ACHN renal it was 95.5%; in the experiment on CAKI-1 renal, 95.9%; with A498 renal it was 83.5%; in the experiment on CCRF-CEM leukemia, 102%. In addition, the growth with MOLT-4 leukemia is 114%.
With `Cc1ccc(/C=C/C(=O)c2ccc(F)cc2)s1`, the growth was 67.3% in the experiment with HCT-15 colon; 43.5% with HT29 colon; 90.9% in the experiment with SNB-75 CNS; 88% in the experiment with SNB-19 CNS; 51.6% in the experiment with U251 CNS; 63.8% in the experiment on PC-3 prostate. In addition, the growth with SK-MEL-5 melanoma is 90.6%; in the experiment on UACC-62 melanoma, 72.7%; in the experiment with LOX IMVI melanoma, 58.3%; in the experiment with SK-MEL-28 melanoma it was 105%; in the experiment on SK-MEL-2 melanoma, 85.8%; in the experiment with EKVX NSCLC, 81.1%. Also, the growth is 71.7% in the experiment on SN12C renal; 57.6% with UO-31 renal; 83% in the experiment with ACHN renal; 78.6% in the experiment with CAKI-1 renal; 70.1% in the experiment with A498 renal; 8.11% (active) with CCRF-CEM leukemia. The growth with MOLT-4 leukemia is 11.6%.
For `CC[C@H]1CN2CCc3cc(OC)c(OC)cc3C2C[C@@H]1CC1NCCc2cc(OC)c(OC)cc21` (stereo partly specified), the growth in the experiment on HCT-15 colon was -18% (active); in the experiment on HT29 colon, -14.5% (active); in the experiment with SNB-75 CNS it was -52.2% (active); in the experiment with SNB-19 CNS it was -6.47% (active); in the experiment on U251 CNS it was -10.2% (active); in the experiment on PC-3 prostate, -12% (active). The growth in the experiment with SK-MEL-5 melanoma is -88.7% (active); with UACC-62 melanoma, -82% (active); with LOX IMVI melanoma it was -27.8% (active); in the experiment with SK-MEL-28 melanoma it was -14.4% (active); in the experiment with SK-MEL-2 melanoma, -70.5% (active); in the experiment on EKVX NSCLC, -27.4% (active). Further, the growth in the experiment with SN12C renal is -13.1% (active); in the experiment on UO-31 renal it was -37.9% (active); in the experiment with ACHN renal, -16.5% (active); in the experiment with CAKI-1 renal, -34.3% (active); in the experiment with A498 renal, -49.9% (active); in the experiment with CCRF-CEM leukemia, -18% (active). The growth with MOLT-4 leukemia was -13.1% (active).
For the compound `O=C1/C(=C\c2coc3ccccc3c2=O)c2ccccc2N1c1c(Cl)cccc1Cl`, the growth is 24.7% in the experiment on HCT-15 colon; 47.6% in the experiment with HT29 colon; 62.7% in the experiment on SNB-75 CNS; 62.6% in the experiment with SNB-19 CNS; 36% in the experiment on U251 CNS; 31.8% in the experiment with PC-3 prostate. Also, the growth in the experiment with SK-MEL-5 melanoma is 20.3%; in the experiment with UACC-62 melanoma, 36.6%; with LOX IMVI melanoma it was 37.1%; in the experiment with SK-MEL-28 melanoma, 47.3%; in the experiment on SK-MEL-2 melanoma it was 85.7%; with EKVX NSCLC, 33.1%. Moreover, the growth with SN12C renal was 59.5%; in the experiment with UO-31 renal, 42.6%; in the experiment with ACHN renal it was 54.6%; in the experiment on CAKI-1 renal, -7.88% (active); with A498 renal, 12.6%; with CCRF-CEM leukemia, 21.1%. The growth in the experiment with MOLT-4 leukemia is 19%.
With `O=C1CSC(c2ccccc2Cl)N1c1nnc(Cn2nnc3ccccc32)o1` (stereo unspecified), the growth is 74.8% in the experiment on HCT-15 colon; 81.2% in the experiment with HT29 colon; 81.6% in the experiment with SNB-75 CNS; 83.3% in the experiment with SNB-19 CNS; 77.6% in the experiment on U251 CNS; 68.9% in the experiment with PC-3 prostate. For the same compound, the growth is 79.3% in the experiment on SK-MEL-5 melanoma; 63.8% in the experiment with UACC-62 melanoma; 85.9% in the experiment on LOX IMVI melanoma; 92.8% in the experiment with SK-MEL-28 melanoma; 91.7% in the experiment with SK-MEL-2 melanoma; 75% in the experiment with EKVX NSCLC. In addition, the growth with SN12C renal was 87.4%; with UO-31 renal, 66.3%; with ACHN renal, 83.6%; with CAKI-1 renal it was 40.6%; in the experiment with A498 renal, 50.2%; with CCRF-CEM leukemia, 85.6%. For the same compound, in the experiment with MOLT-4 leukemia, the growth is 73.4%.
For `COc1cc(C2CC(c3ccc(C)cc3)=NN2C=O)ccc1OCCN(C)C` (stereo unspecified), the growth in the experiment with HCT-15 colon was 76%; in the experiment with HT29 colon it was 84.2%; with SNB-75 CNS, 62.2%; in the experiment on SNB-19 CNS, 92.5%; with U251 CNS, 92.2%; in the experiment on PC-3 prostate it was 79%. The growth with SK-MEL-5 melanoma was 90.2%; in the experiment with UACC-62 melanoma, 100%; in the experiment with LOX IMVI melanoma, 89.8%; with SK-MEL-28 melanoma, 107%; with SK-MEL-2 melanoma, 98.4%; in the experiment on EKVX NSCLC, 90.1%. In addition, the growth in the experiment on SN12C renal is 95.2%; in the experiment with UO-31 renal, 64.5%; in the experiment with ACHN renal it was 100%; in the experiment on A498 renal, 92.4%; in the experiment with CCRF-CEM leukemia it was 88.7%; in the experiment with MOLT-4 leukemia it was 77.8%.
In the case of `C[N+]1(C)C2CC[C@@H]1CC(OC(=O)C(O)c1ccccc1)C2` (stereo partly specified), the growth was 105% in the experiment with HCT-15 colon; 103% with HT29 colon; 99% with SNB-75 CNS; 110% in the experiment with SNB-19 CNS; 98.5% with U251 CNS; 99.5% in the experiment with PC-3 prostate. In addition, the growth in the experiment with SK-MEL-5 melanoma was 102%; with UACC-62 melanoma, 102%; with LOX IMVI melanoma, 102%; in the experiment on SK-MEL-28 melanoma, 113%; in the experiment with SK-MEL-2 melanoma, 150%; in the experiment on EKVX NSCLC it was 99.4%. Besides, the growth in the experiment on SN12C renal is 87.3%; in the experiment on UO-31 renal, 85.3%; with ACHN renal, 106%; in the experiment on CAKI-1 renal it was 84.1%; with A498 renal, 109%; in the experiment with CCRF-CEM leukemia, 93.1%. Besides, the growth with MOLT-4 leukemia was 126%.
